Compound activity deposited in PubChem by National Center for Advancing Translational Sciences (NCATS).
This is a sample that favours compounds with a hit; in the whole collection about 7.9% have one here.
MCF10A rerep: induces DNA re-replication in MCF 10a normal breast cells; actives 2.9% (n = 350,000); Potency, µM (highest dose often 46.1 µM), actives largely listed as activators; MCF 10A DNA re-replication, Hoechst nuclear intensity, 48 h; further: nearly all actives have a fitted effect of over 50% in size
KB-V1 MDR tox: kills drug-selected multidrug resistant KB-V1 cells; Potency, µM (highest dose often 46.1 µM), usual class: cytotoxic; KB-V1 MDR cells viability, CellTiter-Glo, 72 h; AID 1347076; actives 3.4% (n = 400,000); further: nearly all actives have a fitted effect of over 60% in size
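KB-V1 cells (P-gp-expressing MDR subline of KB-3-1) in phenol-red-free DMEM with 10% FBS were exposed to library compounds over a concentration series for 72 h at 37 degrees C. Viability read by CellTiter-Glo luminescence; concentration-effect curves fitted after normalization.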
HT1080 IDH1KD tx: HT-1080 IDH1 knockdown cell toxicity (counter line) | Potency, µM (doses to about 46.1 µM), hits mostly cytotoxic | HT-1080 IDH1 knockdown viability, ATP luminescence, 48 h | AID 686971 | actives 2% (n = 360,000)
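Assay cells: HT-1080 with IDH1 knockdown, 750 per well, RPMI/5% FBS. Exposure: 48 h at 37 °C following 2 h pre-incubation. Read: CellTiter-Glo luminescence; fitted concentration-response, curve class assigned.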
HT1080NT lethal: kills 2HG-producing HT-1080-NT fibrosarcoma cells; HT-1080-NT fibrosarcoma viability, CellTiter-Glo ATP luminescence, 48 h; Potency, µM (highest dose often 46.1 µM), hits mostly cytotoxic; actives 1.6% (n = 360,000); AID 686970;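 further: NT is the 2HG producing partner of a matched IDH1 knockdown line; nearly all actives have a fitted effect of over 55% in size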
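Fibrosarcoma NT cells, 750 per well in 5% FBS RPMI, were exposed to compound for 48 hours. Viability: CellTiter-Glo luminescence.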
KB-3-1 tox: kills parental KB-3-1 adenocarcinoma cells; KB-3-1 viability, CellTiter-Glo ATP luminescence, 72 h; Potency, µM (series often up to 46.1 µM), usual class: cytotoxic; actives 1.4% (n = 400,000); AID 1347075; further: nearly all actives have a fitted effect of over 60% in size
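Cells are dispensed, compounds pinned in, plates held at 37 °C for 72 h, then CellTiter-Glo is added and luminescence read after 10 minutes. Cell line: parental KB-3-1 in phenol-red-free DMEM, 10% FBS.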
SW480 rereplic: induces DNA re-replication in SW480 colon adenocarcinoma cells; SW480 DNA re-replication, Hoechst DNA content imaging, 48 h; Potency, µM (series often up to 46.1 µM), usual class: activators; AID 624297; actives 1.8% (n = 340,000); further: nearly all actives have a fitted effect of over 55% in size
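First, 250 cells per well were seeded. Next, compound or vehicle (23 nL) was pinned in, plates sat 48 hr at 37 C. Finally Hoechst was added for 40 min before fluorescence scanning.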
Numbers stand for hits; – = inactive; ? = inconclusive; · = not tested or not shown; ! = not confirmed by another sample; [ ] = another dose, or the depositor's remark. The call rests on the fitted dose curve; in most records, active means well fitted curve in the direction sought with a large enough effect; inconclusive means small, poorly fitted or top-dose-only effect, or another doubt; inactive means no such curve, though single readings can be large; an effect the other way counts as inactive or inconclusive.

SMILES | MCF10A rerep | KB-V1 MDR tox | HT1080 IDH1KD tx | HT1080NT lethal | KB-3-1 tox | SW480 rereplic
CCC(C)C(=O)N[C@@H](c1ccccc1)[C@@H](O)C(=O)O[C@H]1C[C@@]2(O)[C@@H](OC(=O)c3ccccc3)C3[C@](C)(C(=O)[C@H](OC(C)=O)C(=C1C)C2(C)C)[C@@H](O)C[C@H]1OC[C@@]31OC(C)=O (stereo partly specified) | – | – | ? | 0.184µM | 0.0065µM | 1.64µM
O=C(O)c1ccc(N=Cc2c(O)[nH]c(=O)[nH]c2=O)cc1 | – | ? | – | – | – | –
O=C(NCc1cccnc1)c1ccc(COc2ccc3c(c2)CCC3)o1 | ? | 18µM | ? | ? | – | –
CN(CCS(=O)(=O)c1ccc(Cl)cc1)Cc1cccnc1 | 20.6µM | – | – | – | – | ?
CCC(c1nnnn1Cc1ccccc1)N1CCC(n2c(=O)[nH]c3ccccc32)CC1 (stereo unspecified) | · | ? | ? | 25.9µM | – | ·
Cc1ccccc1-n1c(O)c(/C=C2/C(c3ccccc3)=Nc3ccccc32)c(=O)[nH]c1=O | 5.17µM | 1.46µM | ? | ? | 2.06µM | ·
CCOC(=O)CN1C(=O)C2(C(C#N)=C(N)Oc3ccccc32)C(C(=O)OC)=C1C (stereo unspecified) | – | – | –[9.24 µM] | – | – | –
C=C1C(=O)O[C@@H]2C[C@@H](C)[C@H]3C=CC(=O)[C@]3(O)C[C@@H]12 | ? | – | – | – | – | ?
CCOC(=O)[C@]12Cc3cc(C)ccc3[C@H]1N(C(C)C)C(=O)c1ccccc12 | · | – | 26µM | 12µM | 4.1µM | ·
Clc1ccccc1CNCCc1c[nH]c2ccccc12 | · | – | – | – | – | ·
CCC(=Nc1ccc(OC)cc1OC)c1c(O)[nH]c(=O)[nH]c1=O | ? | 10µM | – | – | ? | –
CCCCCCC(=O)N/N=C/c1c(O)n(C(C)CC)c(=S)[nH]c1=O (stereo unspecified) | ? | – | 15µM | ? | ? | ?
C=C(C)[C@@]12OC3(c4ccccc4)O[C@@H]1C1[C@@H]4O[C@]4(CO)[C@@H](O)[C@]4(O)C(=O)C(C)=C[C@H]4[C@@]1(O3)[C@H](C)[C@H]2OC(=O)/C=C/C=C/c1ccccc1 (stereo partly specified) | – | ? | ? | ? | ? | –
COc1ccc(-n2c(/C=C\c3ccccc3F)nc3ccccc3c2=O)c(OC)c1 | · | – | · | · | – | ·
COc1ccc(C2=CC(c3ccc(OC)c(OC)c3)c3c(c4ccccc4oc3=O)O2)cc1OC (stereo unspecified) | 2.9µM | – | ? | ? | ? | 13µM
COc1ccccc1Oc1c(C)oc2cc(OC(=O)N(C)C)ccc2c1=O | – | – | – | – | – | –
C=CCOC(Cn1ccnc1)c1ccc(Cl)cc1Cl (stereo unspecified) | ? | – | – | – | – | –
O=C(CSC1c2ccccc2-c2ccccc21)N/N=C/c1ccccc1O | 2.06µM | 5.17µM | ? | 4.47µM | ? | ?
CC1=C(C(=O)Nc2ccccc2)C(c2ccc(C)cc2)N=C(Nc2nc3ccccc3o2)N1 (stereo unspecified) | ? | – | 11µM | ? | – | ?
CO[C@H]1CC=C2CCN3CCC4=C(CC(=O)OC4)[C@]23C1 | ? | – | – | – | – | –
CCCc1nc2ccc(Br)cc2c(=O)n1-c1ccc([N+](=O)[O-])c(C(F)(F)F)c1 | ? | 16µM | ? | ? | ? | ?
O=c1c(C=NCc2cccs2)c(O)n(C2CCCCC2)c(=O)n1C1CCCCC1 | – | – | – | – | – | –
CCOC(=O)[C@]12Cc3cc(C)ccc3[C@H]1N(Cc1ccccc1)C(=O)c1ccccc12 | ? | ? | – | – | ? | –[9.22 µM]
O=C(CCn1nc(-c2ccc(Cl)cc2)ccc1=O)N1CCC2(CC1)OCCO2 | – | – | – | – | – | –
Clc1ccc([C@H](Cn2ccnc2)OCc2csc3c(Cl)cccc23)c(Cl)c1 | – | · | · | · | · | –
SMILES | MCF10A rerep | KB-V1 MDR tox | HT1080 IDH1KD tx | HT1080NT lethal | KB-3-1 tox | SW480 rereplic
CC(=O)OCC12CC(OC(=O)CC(C)C)C(C)=CC1OC1C(O)C(OC(C)=O)C2(C)C12CO2 (stereo unspecified) | ? | ? | · | 0.26µM | 0.0092µM | ?
c1ccc2c(CN3CCOCC3)c[nH]c2c1 | – | – | – | – | – | –
COc1ccc(C(O)CNC(C)C)c(F)c1OC (stereo unspecified) | ? | – | · | · | – | –
C=CCn1c(O)c(C=NCCN2CCNCC2)c(=O)[nH]c1=O | – | – | – | – | – | –
CN(C)C(=O)Oc1ccc(OC(=O)N(C)C)cc1 | ? | – | – | – | – | –[9.22 µM]
O=C(Nc1ccccc1)c1c(O)c2c(n(Cc3ccco3)c1=O)CCCC2 | – | – | – | – | ? | –
O=C(CN1CCOCC1)c1cccc2ccccc12 | – | – | – | – | – | –
Cc1nc2nc(SCC(=O)N3CCC4(CC3)OCCO4)nn2c(C)c1Cc1ccccc1 | – | 26µM | – | – | ? | –
CCCCCn1c(=O)c(C(=O)Nc2nc3ccccc3[nH]2)c(O)c2ccccc21 | ? | ? | – | – | ? | –
Oc1ccc2c3c1OC1c4oc5ccccc5c4C[C@@]4(O)[C@@H](C2)N(CC2CC2)CC[C@]314 (stereo partly specified) | – | ? | ? | ? | – | 0.92µM
Cc1cc(NC(=O)CCl)nn1C | ? | 21µM | ? | ? | 13µM | ?
COc1ccc(-n2nc(C(=O)NCC(=O)N3CCC4(CC3)OCCO4)c3ccccc3c2=O)c(OC)c1 | – | – | – | – | – | –
CCCOC(=O)c1ccccc1C(=O)OCCC | – | – | – | – | – | ?
C[N+]1(C)CCCCC1COC(=O)C(O)(c1ccccc1)c1ccccc1 (stereo unspecified) | – | · | · | · | · | –
CC1(c2ccccc2)NCCN2C(=O)CSC21 (stereo unspecified) | – | ? | – | – | – | –
COc1ccc(S(=O)(=O)N2c3ccc(F)cc3CCC2C)cc1 (stereo unspecified) | 0.92µM | 1.64µM | 3.66µM | 1.84µM | 1.64µM | ?
O=C(CF)N(O)c1ccc(C=Cc2ccccc2)cc1 | 6.5µM | – | ? | – | – | 10µM
